Records with an inconclusive call do not appear. A call without a number means that no potency is given here. The source made the active and inactive calls. The call rests on the fitted dose curve; in most records, active means well fitted curve in the direction sought with a large enough effect; inconclusive means small, poorly fitted or top-dose-only effect, or another doubt; inactive means no such curve, though single readings can be large; an effect the other way counts as inactive or inconclusive.
What was measured:
[1] = molecular target: Calcium and integrin-binding protein 1 (Homo sapiens) (UniProt Q99828); experiment: Primary qHTS for Identification of Calcium Integrin Binding Protein 1 (CIB1) Competitor (AID 1508620);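 further: GST tagged CIB1 binding a fluorescein labelled alphaIIb integrin peptide tracer; top concentration of the series differs between compounds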
Outline: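 Fluorescence polarization competition: GST-tagged CIB1 (1 uM final) preincubated with compound 15 min at room temperature, then FITC-labelled alphaIIb peptide (100 nM final) added. After 15 min at room temperature, polarization read at Ex 480/Em 540.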

[2] = Primary qHTS for small molecule stabilizers of the endoplasmic reticulum resident proteome: Secreted ER Calcium Modulated Protein (SERCaMP) assay (AID 1508630)
Outline: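 GLuc-SERCaMP-expressing SH-SY5Y cells, pretreated 16 h with compound, are challenged with thapsigargin to empty ER calcium stores; after 4 h, coelenterazine is added directly to the medium and luminescence is imaged.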

Calcium and integrin-binding protein 1 (Homo sapiens), sequence (Q99828 whole entry, looked up): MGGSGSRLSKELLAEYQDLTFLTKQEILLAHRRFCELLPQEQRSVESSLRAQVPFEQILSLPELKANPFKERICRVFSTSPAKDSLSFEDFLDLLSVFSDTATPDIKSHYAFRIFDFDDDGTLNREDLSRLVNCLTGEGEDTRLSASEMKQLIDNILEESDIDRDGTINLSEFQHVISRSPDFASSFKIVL

Compound	Potency [1]	outcome [2]
N#CC(=C(N)Sc1ccc(N)cc1)c1ccccc1C(F)(F)F	inactive	inactive
C=CCNC1=C2C[C@@H](C)C[C@H](OC)[C@@H](O)[C@@H](C)C=C(C)[C@H](OC(N)=O)[C@@H](OC)C=CC=C(C)C(=O)NC(=CC1=O)C2=O	inactive	inactive
CC(=O)O[C@H]1C[C@@H]2CC[C@H]3[C@H]4C[C@H]([N+]5(C)CCCCC5)[C@@H](OC(C)=O)[C@@]4(C)CC[C@@H]3[C@@]2(C)C[C@H]1N1CCCCC1	inactive	inactive
CC(C)N(CC[C@H](c1ccccc1)c1cc(CO)ccc1O)C(C)C	inactive	inactive
CC(C=CC(=O)NO)=C[C@@H](C)C(=O)c1ccc(N(C)C)cc1	inactive	inactive
O=C(O)C[C@H](O)C[C@H](O)C=Cc1c(C2CC2)nc2ccccc2c1-c1ccc(F)cc1	inactive	inactive
COc1cc(OC)cc(-c2ccc3ncc4ccc(=O)n(-c5ccc(N6CCNCC6)c(C(F)(F)F)c5)c4c3c2)c1	inactive	inactive
CN1C(C(=O)Nc2ccccn2)=C(O)c2sc(Cl)cc2S1(=O)=O	inactive	inactive
COc1cc(C=CC(=O)CC(=O)C=Cc2ccc(O)c(OC)c2)ccc1O	inactive	inactive
COc1cc2c(Nc3ccc(Cl)c(Cl)c3F)ncnc2cc1OCC1C[C@@H]2CN(C)C[C@H]2C1	inactive	inactive
CC(=O)N[C@H]1[C@@H]([C@H](O)[C@H](O)CO)OC(C(=O)O)=C[C@@H]1N=C(N)N	inactive	inactive
COc1ccc(C=Cc2cc(OC)c(OC)c(OC)c2)cc1NC(=O)[C@H](N)CO	inactive	inactive
Cc1nc(NC(=O)N2CCC[C@@H]2C(N)=O)sc1-c1ccnc(C(C)(C)C(F)(F)F)c1	inactive	inactive
OCC(O)C(O)C(O)CO (stereo not drawn)	inactive	inactive
